Assay results as given in PubChem BioAssay AID1159580 (chemical genetic matrix, 2015).
Values joined by “and” are separate entries in the source; they are usually repeats but may differ in a detail not shown here. Equal values may be shown once. Out of some 5,500 compounds screened, about 2,000 (36%) were called active. About 18% were inconclusive and are not listed. Cut-off read from the data, not from the text of the source: active = normalized growth mostly below about 0.91 (no sharp cut-off); inconclusive = no clear call, values can overlap the other calls; inactive = mostly above about 0.92. The list shows a part of the results.

Experiment: chemical genetic growth profiling, strain panel (AID 1159580);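 note: tested at 20 µM; growth read once vehicle control cultures reached saturation at 30 °C; 1 = growth at the plate median or of vehicle wells; lower values mean less growth of the strain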
Conditions: S. cerevisiae deletion strains, growth OD

Measured: normalized growth

CN/C(=C\[N+](=O)[O-])NCCSCc1ccc(CN(C)C)o1
inactive: locus YAL021C, strain ccr4, active compounds read low 0.979 | locus YAL026C, strain drs2, active compounds read low 0.99 | locus YAL030W, strain snc1, active compounds read low 1 | locus YAL040C, strain CLN3, active compounds read low 1 | locus YBL061C, strain skt5, active compounds read low 0.974 | locus YBR009C, strain hhf1, active compounds read low 0.998 | locus YBR021W, strain FUR4, active compounds read low 1.04 | locus YBR023C, strain chs3, active compounds read low 0.989 | locus YBR171W, strain sec66, active compounds read low 0.989 | locus YBR229C, strain ROT2, active compounds read low 1.02 | locus YBR231C, strain swc5, active compounds read low 0.977 | locus YBR279W, strain paf1, active compounds read low 0.991 | locus YCL011C, strain gbp2, active compounds read low 0.984 | locus YCL016C, strain dcc1, active compounds read low 0.986 | locus YCL029C, strain bik1, active compounds read low 1 | locus YCL061C, strain MRC1 (second series), active compounds read low 1.01 | locus YCL069W, strain vba3, active compounds read low 0.973 | locus YCR088W, strain abp1, active compounds read low 0.976 | locus YDL005C, strain med2, active compounds read low 0.977 | locus YDL035C, strain GPR1, active compounds read low 1.04 | locus YDL040C, strain nat1, active compounds read low 0.99 | locus YDL074C, strain BRE1, active compounds read low 1.07 | locus YDL101C, strain DUN1, active compounds read low 1.03 | locus YDL134C, strain PPH21, active compounds read low 1.03 | locus YDL185W, strain tfp1, active compounds read low 0.987 | locus YDL192W, strain arf1, active compounds read low 0.989 | locus YDR001C, strain nth1, active compounds read low 0.982 | locus YDR069C, strain doa4, active compounds read low 0.97 | locus YDR101C, strain arx1, active compounds read low 1.01 | locus YDR137W, strain rgp1, active compounds read low 0.975 | locus YDR150W, strain NUM1, active compounds read low 1.02 | locus YDR159W, strain sac3, active compounds read low 0.94 | locus YDR162C, strain NBP2, active compounds read low 1.02 | locus YDR195W, strain ref2 0.943 | locus YDR297W, strain sur2, active compounds read low 0.972 | locus YDR318W, strain mcm21, active compounds read low 0.991 | locus YDR334W, strain swr1, active compounds read low 0.977 | locus YDR335W, strain msn5, active compounds read low 0.998 | locus YDR363W, strain ESC2, active compounds read low 1 | locus YDR388W, active compounds read low 0.995 | locus YDR392W, strain spt3, active compounds read low 0.993 | locus YDR502C, strain sam2, active compounds read low 0.997 | locus YEL003W, strain gim4, active compounds read low 0.992 | locus YEL037C, strain rad23, active compounds read low 0.986 | locus YEL061C, strain CIN8 (second series), active compounds read low 0.977 | locus YEL061C, strain CIN8, active compounds read low 1.01 | locus YER002W, strain NOP16, active compounds read low 0.988 | locus YER015W, strain faa2, active compounds read low 0.995 | locus YER016W, strain bim1, active compounds read low 0.973 | locus YER110C, active compounds read low 1 | locus YER111C, strain swi4, active compounds read low 0.992 | locus YER155C, strain BEM2 (second series), active compounds read low 0.973 | locus YER155C, strain BEM2, active compounds read low 1.01 | locus YER167W, strain BCK2, active compounds read low 1.02 | locus YFR010W, strain ubp6, active compounds read low 0.99 | locus YGL078C, strain dbp3, active compounds read low 0.986 | locus YGL086W, strain mad1, active compounds read low 0.999 | locus YGL167C, strain pmr1, active compounds read low 0.987 | locus YGL173C, strain kem1, active compounds read low 0.989 | locus YGL227W, strain vid30, active compounds read low 0.978 | locus YGL240W, strain doc1, active compounds read low 0.996 | locus YGL248W, strain PDE1, active compounds read low 1.04 | locus YGL253W, strain hxk2, active compounds read low 0.993 | locus YGR078C, strain PAC10, active compounds read low 0.997 | locus YGR135W, strain pre9, active compounds read low 0.98 | locus YGR252W, strain gcn5, active compounds read low 0.984 | locus YHR013C, strain ard1, active compounds read low 0.952 | locus YHR027C, strain rpn1, active compounds read low 1.01 | locus YHR030C, strain SLT2, active compounds read low 1.02 and 0.986 | locus YHR079C, strain IRE1 (second series), active compounds read low 0.982 | locus YHR079C, strain IRE1, active compounds read low 0.999 | locus YHR094C, strain hxt1, active compounds read low 0.983 | locus YHR129C, strain ARP1, active compounds read low 1.02 | locus YHR142W, strain chs7, active compounds read low 0.99 | locus YHR200W, strain rpn10, active compounds read low 0.984 | locus YIL066C, strain RNR3, active compounds read low 1.04 | locus YIL073C, strain SPO22, active compounds read low 0.98 | locus YIL125W, strain kgd1, active compounds read low 0.984 | locus YIR030C, strain dcg1, active compounds read low 0.988 | locus YJL092W, strain hpr5, active compounds read low 0.979 | locus YJL095W, strain BCK1 (second series), active compounds read low 0.995 | locus YJL095W, strain BCK1, active compounds read low 1.05 and 0.995 | locus YJL115W, strain asf1, active compounds read low 0.986 | locus YJL129C, strain trk1, active compounds read low 0.957 | locus YJL134W, strain LCB3, active compounds read low 1.01 | locus YJL154C, strain vps35, active compounds read low 0.973 | locus YJL164C, strain tpk1, active compounds read low 0.996 | locus YJL166W, strain qcr8, active compounds read low 0.985 | locus YJL168C, strain set2, active compounds read low 0.988 | locus YJL187C, strain SWE1 (second series), active compounds read low 1.04 | locus YJL187C, strain SWE1, active compounds read low 0.977 | locus YJR043C, strain POL32, active compounds read low 1.05 | locus YJR066W, strain TOR1, active compounds read low 0.944 | locus YJR075W, strain HOC1, active compounds read low 0.996
